From PubChem BioAssay
A selection: hits, their analogues and other compounds. The true share with any hit is near 5.4%.
IMPase Li inh – membrane-permeable IMPase blocker, potentiated with lithium; 210,000 tested, 0.35% active; Potency, µM (titrated, usually from 59.4 µM), inactives show at the top dose activity, negative = IMPase inhibition, most hits filed as inhibitors; CHO-M1 cells, IP1 TR-FRET (IP-One), carbachol + lithium; AID 1457;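 also: IP1 builds up when IMPase is blocked and the TR-FRET signal falls; potency is read from the fitted curve at half-maximal effect; plate controls were basal vehicle for no effect and high inhibitor control for full effect; nearly all actives have a fitted effect of over 50% in size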
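Steps: plate 2000 CHO-M1 cells per well and culture 16–30 h; add compound and lithium; incubate 30 min, 37C; add d2-IP1 tracer and Eu cryptate anti-IP1 antibody in lysis buffer; read after 10 min at room temperature.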
HPGD block – blocks human HPGD enzyme activity; P15428; purified HPGD, NADH fluorescence kinetic, PGE2 substrate; Potency, µM, for the others: at the top dose activity change, negative = inhibition, usual class: inhibitors; 150,000 tested, 4.3% active; active = well fitted inhibition curve with a large enough effect, not every such curve was filed as active; inconclusive = small, poorly fitted or top-dose-only effect, or another doubt; inactive = no such curve, though single readings can be large or run the other way; also: potency is read from the fitted curve at half-maximal effect
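20 nM HPGD preincubated 15 min at room temperature with compound in 50 mM Tris-HCl pH 8, 0.01% Tween 20. Started with 1 mM NAD+ and 30 uM prostaglandin E2; NADH fluorescence (360/450 nm) read 5 times over 30-s intervals, last minus first.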
PNC inhibitor – perinucleolar compartment assembly inhibition. PC3M PTB-GFP, PNC prevalence imaging, 16 h; stronger effect = lower value. activity change (PNC), negative = inhibition, % at 10 µM. 140,000 tested, 3.1% active. AID 2417;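 active = readout at or below -70, meaning at least 70% loss of cells showing the perinucleolar compartment, a nuclear body marking cancer cells; inconclusive = readout between -30 and a set limit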;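 also: plate controls were DMSO wells for no effect and camptothecin positive control wells for full effect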
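Compounds are pinned in duplicate onto adhered PC3M cells stably expressing GFP-tagged PTB and incubated 16 h at 37 C. Cells are then fixed, nuclei stained with Hoechst, and PNC-positive cells counted.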
IMPase inh – IMPase inhibition in cells; P97697; CHO-M1 cells, IP1 accumulation, HTRF TR-FRET ratio; inhibition (IP1 accumulation), % at 46.1 µM; 120,000 tested, under 10 active; active = well fitted curve in the direction sought with a large enough effect in the signal ratio, not every such curve was filed as active; inconclusive = small, poorly fitted or top-dose-only effect, or a change in a side signal; inactive = no such curve, though single readings can be large or run the other way; the % refers to the signal ratio;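 also: cells stimulated with carbachol in lithium chloride buffer; plate controls were DMSO basal wells for no effect and reference inhibitor wells for full effect; higher means more IMPase inhibition seen as more IP1 and lower FRET ratio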
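Measured: the HTRF emission ratio (665/620 nm) plus the 620 nm donor channel, each fitted to the Hill equation to give AC50. Cells were CHO-M1 given compounds up to 46 uM and a 30 min carbachol stimulation at 37C.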
ALOX12 inhib – blocks human 12-lipoxygenase activity; AID 1452; P18054; purified 12-hLO, xylenol orange hydroperoxide absorbance; Potency, µM (highest dose often 57.1 µM), for inactives: at the highest dose activity change, negative = inhibition, actives largely listed as inhibitors; 150,000 tested, 0.12% active; also: potency is read from the fitted curve at half-maximal effect; nearly all actives have a fitted effect of over 55% in size
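150 nM 12hLO, 25 mM Hepes pH 7.0 + 0.01% Triton X-100; cpd preinc 15 min RT; 40 uM arachidonic acid, 30 min RT; Fe-XO 30 min; A573/A405 ratio as read-out.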
15-hLO-2 inh – inhibitors of human 15-lipoxygenase 2 (ALOX15B) | 110,000 tested, 0.56% active | purified 15hLO-2, xylenol orange hydroperoxide absorbance | Potency, µM (doses to about 57.1 µM), inactives show at the top dose activity change, negative = inhibition, actives largely listed as inhibitors | O15296; also: potency is read from the fitted curve at half-maximal effect; nearly all actives have a fitted effect of over 60% in size
Target sequence (O15296 whole entry, looked up): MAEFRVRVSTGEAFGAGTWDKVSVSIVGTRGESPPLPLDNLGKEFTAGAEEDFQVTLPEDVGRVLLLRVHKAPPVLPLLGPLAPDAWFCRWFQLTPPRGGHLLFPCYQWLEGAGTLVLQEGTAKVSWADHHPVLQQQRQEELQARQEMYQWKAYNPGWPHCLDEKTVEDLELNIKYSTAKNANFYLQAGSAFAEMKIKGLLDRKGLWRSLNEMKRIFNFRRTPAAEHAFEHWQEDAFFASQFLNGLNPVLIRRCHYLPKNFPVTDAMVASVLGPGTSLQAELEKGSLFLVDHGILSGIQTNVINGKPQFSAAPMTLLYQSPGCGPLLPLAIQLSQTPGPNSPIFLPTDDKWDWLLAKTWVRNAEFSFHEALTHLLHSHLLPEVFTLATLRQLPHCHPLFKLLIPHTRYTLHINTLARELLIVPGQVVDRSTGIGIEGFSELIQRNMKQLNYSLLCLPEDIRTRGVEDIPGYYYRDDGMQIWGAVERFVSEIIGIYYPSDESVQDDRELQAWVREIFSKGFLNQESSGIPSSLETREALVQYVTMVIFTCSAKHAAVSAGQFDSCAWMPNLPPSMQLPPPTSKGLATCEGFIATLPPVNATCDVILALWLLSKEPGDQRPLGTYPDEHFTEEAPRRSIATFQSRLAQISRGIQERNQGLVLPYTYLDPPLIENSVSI
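Purified human 15hLO-2 (50 nM final) preincubated with compounds 15 min at room temperature in 25 mM Hepes pH 7.5, 0.01% Triton X-100, then 45 uM arachidonic acid added for 90 min; hydroperoxide detected via ferrous/xylenol orange, 573/405 nm absorbance ratio.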
An asterisk follows results filed as active; u = inconclusive; x = no result given; [ ] = remark or other dose. Unless noted, calls follow the shape of the dose curve; as a rule, active = well fitted curve in the direction sought with a large enough effect; inconclusive = small, poorly fitted or top-dose-only effect, or another doubt; inactive = no such curve, though single readings can be large; an effect the other way counts as inactive or inconclusive. Unless noted, % is scaled to controls: 0 for no effect and ±100 for the full control effect.

SMILES | IMPase Li inh | HPGD block | PNC inhibitor | IMPase inh | ALOX12 inhib | 15-hLO-2 inh
Nc1c(C(=O)Nc2nc3ccccc3s2)sc2nc(-c3cccs3)ccc12 | 11µM* | -29% | -28 | u | -9% | 13µM*
O=C(CSc1nc2ncccc2[nH]1)c1ccc(F)cc1 | 5%[38.3 µM] | -26% | -14 | -5 | -4% | -21%
O=C(COC(=O)c1ccc([N+](=O)[O-])s1)Nc1ccccc1 | -7% | -3% | u | x | -4% | x
CN(C)S(=O)(=O)Nc1ccc(Oc2ccccc2)cc1 | 0%[38.3 µM] | 13µM* | 14 | 1 | -6% | -2%
CCOC(=O)N1N=C(CC)CC1(O)C(F)(F)F (centres undefined) | 9% | 2% | -86* | 10 | -1% | x
Cc1cccc(-n2c(C)cc(C(=S)N3CCOCC3)c2C)c1C | 7% | x | x | x | x | x
O=C(NC(NNc1ccc([N+](=O)[O-])cc1)(C(F)(F)F)C(F)(F)F)c1ccc(F)cc1 | 11% | 32µM* | -20 | x | -12% | x
COc1ccc(CCn2c3c(c(=O)[nH]c2=O)C(NC(=O)c2ccccc2OC)(C(F)(F)F)C(=O)N3)cc1OC (centres undefined) | x | x | x | -2 | x | x
Cc1cc(C)n2nc(SCc3nnc(SCc4ccccc4C)s3)nc2n1 | 17%[38.3 µM] | 25µM* | u | 1 | -5% | 6%
O=c1c2sccc2nc(SCc2ccc([N+](=O)[O-])cc2)n1Cc1ccccn1 | 25% | -5% | -84* | x | -1% | x
CCN(CC)S(=O)(=O)c1ccc(C(=O)Nc2cc3oc4ccccc4c3cc2OC)cc1 | -6% | -13% | 12 | x | -3% | x
O=C(CCc1nc2ccccc2s1)NCc1ccccc1F | 4% | x | x | x | x | x
Cc1nnc(N2C(=O)C(O)=C(C(=O)c3ccco3)C2c2ccc(C(C)(C)C)cc2)s1 (centres undefined) | u | -6% | -109* | -9 | 7% | x
NNC(=O)c1ccc[n+](CCc2ccccc2)c1 | 6% | -7% | x | x | 3%[11.4 µM] | -2%[11.4 µM]
N#CC1=C(N)SC(N)=C(C#N)C1CCc1ccccc1 | 8%[38.3 µM] | 14µM* | 31 | -6 | -29% | u
COc1cc(C(=O)N2CCN(c3cccc(C)c3C)CC2)cc(OC)c1OC | 14% | -10% | -122* | -9 | -1% | x
Clc1ccccc1-c1ccc2ncnc(NC3CCNCC3)c2c1 | 3% | x | x | x | x | 1%
CC1=C(C(N)=O)C(c2ccc(F)cc2)n2nc(-c3ccc(N(C)C)cc3)nc2N1 (centres undefined) | x | x | x | 3 | x | x
CCc1nnc(NC(=O)CSc2ccc(-c3cccs3)nn2)s1 | 4µM* | x | x | x | x | x
COc1ccc(Cc2nnc(NC(=O)C3CCCO3)s2)cc1OC (centres undefined) | -7% | -14% | u | 13 | -5% | -12%
Cc1ccccc1OCCNC(=O)CSc1ccc(C(F)(F)F)cc1[N+](=O)[O-] | 12% | 25µM* | -9 | -3 | 0% | x
Cc1ccc(-n2c(C3CC3c3ccc(Cl)cc3)n[nH]c2=S)cc1 (centres undefined) | 11%[38.3 µM] | 8.9µM* | u | 5 | u | u
C[C@@H]1O[C@@H](n2cc(F)c(=O)[nH]c2=O)[C@H](O)[C@@H]1O | x | x | x | 5 | -2% | -3%
COc1ccc(OC)c(NC(=O)CSc2nnc(CNc3ccc(F)cc3)o2)c1 | 6%[38.3 µM] | -4% | 36 | -4 | -3% | 2%
N#Cc1c(NCc2ccccc2)ccnc1NCc1cccnc1 | 44%[38.3 µM] | 13µM* | -106* | -8[1.84 µM] | 1% | 6%[11.4 µM]
SMILES | IMPase Li inh | HPGD block | PNC inhibitor | IMPase inh | ALOX12 inhib | 15-hLO-2 inh
S=C(NCc1ccco1)Nc1ccc(Cl)cc1 | 9% | 18µM* | -25 | x | -9% | x
O=C(c1cccc(F)c1)N1CCC2(CCN(Cc3ccccc3)CC2)CC1 | 22% | -4% | x | x | 3% | 10%
COc1cccc(Cn2c(=O)c(C)nc3cnc(N(C)C)nc32)c1 | 8% | x | x | x | x | -3%
CCN(CC)C(=O)c1sc(NC(=O)c2ccc(OC)c([N+](=O)[O-])c2)c(C#N)c1C | 8% | 18µM* | 0 | -1 | -2% | x
CC(=O)C1=C(C)NC(SCC(=O)c2ccccc2)=C(C#N)C1CC(C)C (centres undefined) | 10µM* | 32µM* | 6 | u | -22% | u
Cc1ccc(N=C2NC(=O)/C(=C/C=C/c3ccco3)S2)cc1 | 4% | -23% | 22 | x | -29% | x
COc1ccc(-c2coc3ccc(OC4OC(COC(C)=O)C(OC(C)=O)C(OC(C)=O)C4OC(C)=O)cc3c2=O)cc1 (centres undefined) | 7% | 0% | x | 3 | 0% | -3%
S=C(NCCc1ccccc1)Nc1ccc(Cl)cc1Cl | 14%[38.3 µM] | -22% | -6 | u | u | 25µM*
CCNC(=O)/C(=C/c1ccco1)NC(=O)/C=C/c1ccccc1 | 21%[38.3 µM] | 18µM* | -17 | -5 | u | -29%
O=C(CCl)N1c2ccccc2OCC1c1ccccc1 (centres undefined) | 24% | 32µM* | u | -6 | 6% | x
N#Cc1c(SCC(N)=O)nsc1SCc1ccccc1Cl | 19%[38.3 µM] | -13% | -4 | 0 | -3% | -10%
CN(C)CCCN1c2ccccc2Sc2ccc3ccccc3c21 | 21% | -7% | x | x | 5%[11.4 µM] | 6%[11.4 µM]
